In PubChem BioAssay (Tox21):
Values joined by “and” are separate entries in the source; they are usually repeats but may differ in a detail not shown here. Identical values can stand only once. Inconclusive results are not listed. Entries that show only a call come without a potency. Where a structure was tested more than once in an assay, its records may differ in their call. Active and inactive are the calls of the source. Calls follow the shape of the full dose curve.

Experiment: qHTS assay for small molecule agonists of the antioxidant response element (ARE) signaling pathway - cell viability counter screen (AID 743203); also: nearly all actives have a fitted effect of over 55% in size
Conditions: ARE-bla HepG2 viability, CellTiter-Glo luminescence, 16 h; series mostly up to 73.3 µM
From the text: National Center for Advancing Translational Sciences [NCATS]
NIH Chemical Genomics Center [NCGC]
U.S. Environmental Protection Agency [EPA]
National Institutes of Environmental Health Sciences [NIEHS]
National Toxicology Program [NTP]
U.S. Food and Drug Administration [FDA]
Oxidative stress has been implicated in the pathogenesis of a variety of diseases ranging from cancer to neurodegeneration. The antioxidant response element (ARE) signaling pathway plays an important role in the amelioration of oxidative stress. The CellSensor ARE-bla HepG2 cell line (Invitrogen) can be used for analyzing the Nrf2/antioxidant response signaling pathway. Nrf2 (NF-E2-related factor 2) and Nrf1 are transcription factors that bind to AREs and activate these genes. The CellSensor ARE-bla Hep G2 cell line contains a beta-lactamase reporter gene under control of the Antioxidant Response Element (ARE) stably integrated into HepG2 cells. The activation of the report gene under culture conditions can be detected by fluorescence intensity. This cell line has been used to screen the Tox21 10K compound library to identify agonists that induce oxidative stress. The cytotoxicity of the Tox21 compound library against the ARE-bla cell line was tested in parallel by measuring the cell viability using CellTiter-Glo assay (Promega, Madison, WI) in the same wells.
Tox21 Assay Protocol Summary:
ARE-bla HepG2 cells were dispensed at 2,000 cells/5 ul/well in 1536-well white wall/solid bottom plates using a Multidrop Combi (ThermoFisher Scientific, Waltham, MA) dispenser. After the assay plates were incubated at 37C/5% CO2 for 5 hrs, 23 nL of compounds dissolved in DMSO, positive controls or DMSO only was transferred to the assay plate by a pintool work station (Kalypsys, San Diego, CA). The plates were incubated at 37C/5% CO2 for 16 hrs, followed by addition of 4 ul/well of CellTiter-Glo reagent into the assay plates using a Flying Reagent Dispenser (Aurora Discovery, San Diego, CA). After 30 min incubation at room temperature, the luminescence intensity in the assay plates was measured using a ViewLux (PerkinElmer, Shelton, CT) plate reader.
Potency is read from the fitted curve at half-maximal effect.

Row | SMILES | Potency
1 | CC(C)(O)C(=O)Nc1ccc([N+](=O)[O-])c(C(F)(F)F)c1 | inactive
2 | Nc1ncn[nH]1 | inactive
3 | ClC(Cl)=C(Cl)C(Cl)=C(Cl)Cl | inactive
4 | CNC(=O)Oc1cccc2c1OC(C)(C)C2 | inactive
5 | CCNc1nc(Cl)nc(NC(C)(C)C#N)n1 | inactive
6 | CCCCCCCCCCCCCl | inactive
7 | [Cl-].[Cl-].[Cl-].[Fe+3] | inactive
8 | Cc1ccc([N+](=O)[O-])cc1 | inactive
9 | CN(C)c1ccccc1 | inactive
10 | CCCCC(C#N)(Cn1cncn1)c1ccc(Cl)cc1 (stereo not given) | inactive
11 | COP(=S)(OC)SCn1nnc2ccccc2c1=O | inactive
12 | NC(=O)CN1CCCC1=O | inactive
13 | Cn1c(-c2ccccc2)cc(-c2ccccc2)[n+]1C | inactive
14 | CC(C)(O)C#N | inactive
15 | CC1(C)Cc2cccc(O)c2O1 | inactive
16 | O=C1Nc2ccc(Cl)cc2C(c2ccccc2)=NC1O (stereo not given) | inactive
17 | CCC1(c2ccc(N)cc2)CCC(=O)NC1=O (stereo not given) | inactive
18 | N#CC(c1ccccc1)c1ccccc1 | inactive
19 | CCC[CH2][Sn]([Cl])([Cl])[CH2]CCC | 276 nM (active) and 34.4 nM (active)
20 | O=[N+]([O-])c1ccc(Nc2ccccc2)cc1 | 34.4 µM (active)

Row | SMILES | Potency
21 | Nc1ccc([N+](=O)[O-])cc1N | inactive
22 | CSc1nc(NC(C)C)nc(NC(C)C)n1 | inactive
23 | [CH3][Sn]([Cl])([Cl])[Cl] | inactive
24 | CCCCOCCOC(C)=O | inactive
25 | O=NN1CCOCC1 | inactive
26 | C=CC(=O)OCC(CC)(COC(=O)C=C)COC(=O)C=C | inactive and 61.1 µM (active)
27 | CN(C)P(=O)(N(C)C)N(C)C | inactive
28 | O=C(O)c1nn(Cc2ccc(Cl)cc2Cl)c2ccccc12 | inactive
29 | CC(C)CON=O | inactive
30 | c1ccc2c(c1)Nc1ccccc1S2 | inactive
31 | N#Cc1c(Cl)c(Cl)c(Cl)c(C#N)c1Cl | 10.7 µM (active) and 3.86 µM (active)
32 | CCOP(=S)(OCC)SCn1c(=O)oc2cc(Cl)ccc21 | inactive
33 | NN=C(N)N | inactive
34 | CCOP(=O)(OCC)OCC | inactive
35 | Cc1cc(Cl)ccc1N=CN(C)C | inactive
36 | N#CCCCCC#N | inactive
37 | ClCc1ccccn1 | inactive
38 | CNC(=S)S | inactive
39 | Clc1ccccc1-c1nnc(-c2ccccc2Cl)nn1 | inactive
40 | Oc1ccc(Cl)cc1Cc1ccccc1 | 68.6 µM (active) and 55.1 µM (active)
